# From publication PMC5540273 (PLoS ONE, 2017)
# Read-outs that look alike come from different tables or passages of the source.
# Key:
# TAOK3 = details: concentration: 1 μM, replicates: in singlicate; n = 1
# TBK1 = details: concentration: 1 μM, replicates: in singlicate; n = 1
# TEC = details: concentration: 1 μM, replicates: in singlicate; n = 1
# TESK1 = details: concentration: 1 μM, replicates: in singlicate; n = 1
# TGFBR1 = details: n = 1
# TGFBR2 = details: concentration: 1 μM, replicates: in singlicate; n = 1
# TIE1 = details: concentration: 1 μM, replicates: in singlicate; n = 1
# TIE2 = tested on: T1, TIE2; details: concentration: 1 μM, replicates: in singlicate; n = 1
# T1 construct: gene TEK
# TLK1 = details: concentration: 1 μM, replicates: in singlicate; n = 1
# TLK2 = details: concentration: 1 μM, replicates: in singlicate; n = 1
# TNIK = details: concentration: 1 μM, replicates: in singlicate; n = 1
# TNK1 = details: concentration: 1 μM, replicates: in singlicate; n = 1
# TNK2 = details: concentration: 1 μM, replicates: in singlicate; n = 1
# TNNI3K = details: concentration: 1 μM, replicates: in singlicate; n = 1
# TRKA = tested on: T2, TRKA; details: concentration: 1 μM, replicates: in singlicate; n = 1
# T2 construct: gene NTRK1
# TRKB = details: concentration: 1 μM, replicates: in singlicate; n = 1
# TRKC = tested on: T3, TRKC; details: concentration: 1 μM, replicates: in singlicate; n = 1
# T3 construct: gene NTRK3
# TRPM6 = details: concentration: 1 μM, replicates: in singlicate; n = 1
# TSSK1B = details: concentration: 1 μM, replicates: in singlicate; n = 1
# TSSK3 = details: concentration: 1 μM, replicates: in singlicate; n = 1
# [1] = concentration: 1 μM, replicates: in singlicate
# 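Note: KINOMEscan kinase panel screen.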
compound,measurement,setting,value
O=c1cc(N2CCOCC2)nc2n(Cc3cccc(Cl)c3Cl)ccn12 [GSK2286295],%Inh,TAOK3,0%
same,%Inh,TBK1,19%
same,%Inh,TEC,0%
same,%Inh,TESK1,1%
same,%Inh,TGFBR1; [1],0%
same,%Inh,TGFBR2,0%
same,%Inh,TIE1,0%
same,%Inh,TIE2,0%
same,%Inh,TLK1,0%
same,%Inh,TLK2,0%
same,%Inh,TNIK,0%
same,%Inh,TNK1,8%
same,%Inh,TNK2,12%
same,%Inh,TNNI3K,13%
same,%Inh,TRKA,0%
same,%Inh,TRKB,0%
same,%Inh,TRKC,0%
same,%Inh,TRPM6,25%
same,%Inh,TSSK1B,0%
same,%Inh,TSSK3,47%
Fc1cccc(COc2nnc(-c3ccc4c(c3)CCO4)o2)c1,%Inh,TAOK3,0%
same,%Inh,TBK1,0%
same,%Inh,TEC,33%
same,%Inh,TESK1,0%
same,%Inh,TGFBR1; [1],10%
same,%Inh,TGFBR2,0%
same,%Inh,TIE1,7%
same,%Inh,TIE2,0%
same,%Inh,TLK1,25%
same,%Inh,TLK2,0%
same,%Inh,TNIK,14%
same,%Inh,TNK1,0%
same,%Inh,TNK2,0%
same,%Inh,TNNI3K,0%
same,%Inh,TRKA,24%
same,%Inh,TRKB,0%
same,%Inh,TRKC,48%
same,%Inh,TRPM6,0%
same,%Inh,TSSK1B,0%
same,%Inh,TSSK3,0%
O=S(=O)(c1ccc(-c2ccnc3[nH]ccc23)cc1)N1CCCC1 [GSK846226],%Inh,TAOK3,0%
same,%Inh,TBK1,33%
same,%Inh,TEC,4%
same,%Inh,TESK1,9%
same,%Inh,TGFBR1; [1],0%
same,%Inh,TGFBR2,0%
same,%Inh,TIE1,0%
same,%Inh,TIE2,0%
same,%Inh,TLK1,24%
same,%Inh,TLK2,19%
same,%Inh,TNIK,0%
same,%Inh,TNK1,0%
same,%Inh,TNK2,9%
same,%Inh,TNNI3K,3%
same,%Inh,TRKA,69%
same,%Inh,TRKB,0%
same,%Inh,TRKC,0%
same,%Inh,TRPM6,26%
same,%Inh,TSSK1B,10%
same,%Inh,TSSK3,18%
COc1ccccc1-c1ccc2c(NC(=O)C3CC3)n[nH]c2n1 [SB-711239],%Inh,TAOK3,0%
same,%Inh,TBK1,26%
same,%Inh,TEC,0%
same,%Inh,TESK1,8%
same,%Inh,TGFBR1; [1],14%
same,%Inh,TGFBR2,1%
same,%Inh,TIE1,6%
same,%Inh,TIE2,11%
same,%Inh,TLK1,0%
same,%Inh,TLK2,2%
same,%Inh,TNIK,0%
same,%Inh,TNK1,4%
same,%Inh,TNK2,8%
same,%Inh,TNNI3K,14%
same,%Inh,TRKA,24%
same,%Inh,TRKB,0%
same,%Inh,TRKC,20%
same,%Inh,TRPM6,0%
same,%Inh,TSSK1B,0%
same,%Inh,TSSK3,21%
Cc1ccc(NC(=O)Nc2cc(C(C)(C)C)nn2-c2ccccc2)cc1 [GSK1014915],%Inh,TAOK3,0%
same,%Inh,TBK1,0%
same,%Inh,TEC,11%
same,%Inh,TESK1,13%
same,%Inh,TGFBR1; [1],18%
same,%Inh,TGFBR2,1%
same,%Inh,TIE1,9%
same,%Inh,TIE2,0%
same,%Inh,TLK1,2%
same,%Inh,TLK2,0%
same,%Inh,TNIK,0%
same,%Inh,TNK1,0%
same,%Inh,TNK2,15%
same,%Inh,TNNI3K,21%
same,%Inh,TRKA,0%
same,%Inh,TRKB,28%
same,%Inh,TRKC,26%
same,%Inh,TRPM6,24%
same,%Inh,TSSK1B,2%
same,%Inh,TSSK3,14%
COc1cc2ncn(-c3cc(OCC4CCCO4)c(C(N)=O)s3)c2cc1OC (centres unmarked) [GSK204607],%Inh,TAOK3,0%
same,%Inh,TBK1,23%
same,%Inh,TEC,0%
same,%Inh,TESK1,0%
same,%Inh,TGFBR1; [1],4%
same,%Inh,TGFBR2,0%
same,%Inh,TIE1,0%
same,%Inh,TIE2,0%
same,%Inh,TLK1,0%
same,%Inh,TLK2,11%
same,%Inh,TNIK,27%
same,%Inh,TNK1,0%
same,%Inh,TNK2,17%
same,%Inh,TNNI3K,0%
same,%Inh,TRKA,15%
same,%Inh,TRKB,0%
same,%Inh,TRKC,0%
same,%Inh,TRPM6,0%
same,%Inh,TSSK1B,0%
same,%Inh,TSSK3,10%
CS(=O)(=O)c1ccc(-c2c(-c3ncn[nH]3)sc(N3CCOCC3)c2C#N)cc1,%Inh,TAOK3,0%
same,%Inh,TBK1,14%
same,%Inh,TEC,9%
same,%Inh,TESK1,0%
same,%Inh,TGFBR1; [1],12%
same,%Inh,TGFBR2,10%
same,%Inh,TIE1,11%
same,%Inh,TIE2,9%
same,%Inh,TLK1,5%
same,%Inh,TLK2,0%
same,%Inh,TNIK,20%
same,%Inh,TNK1,55%
same,%Inh,TNK2,17%
same,%Inh,TNNI3K,0%
same,%Inh,TRKA,13%
same,%Inh,TRKB,0%
same,%Inh,TRKC,0%
same,%Inh,TRPM6,0%
same,%Inh,TSSK1B,29%
same,%Inh,TSSK3,5%
Cc1ccc(-c2cc(-c3c[nH]nc3-c3ccccn3)ccn2)cc1 [GW684088],%Inh,TAOK3,0%
same,%Inh,TBK1,26%
same,%Inh,TEC,0%
same,%Inh,TESK1,0%
same,%Inh,TGFBR1; 1 µM,89%
same,%Inh,TGFBR2,77%
same,%Inh,TIE1,0%
same,%Inh,TIE2,13%
same,%Inh,TLK1,24%
same,%Inh,TLK2,10%
same,%Inh,TNIK,90.2%
same,%Inh,TNK1,19%
same,%Inh,TNK2,12%
same,%Inh,TNNI3K,0%
same,%Inh,TRKA,18%
same,%Inh,TRKB,22%
same,%Inh,TRKC,40%
same,%Inh,TRPM6,0%
same,%Inh,TSSK1B,0%
same,%Inh,TSSK3,10%
Cc1nnc(-c2ccc3occ(-c4ccc(S(C)=O)cc4)c3c2)[nH]1 (centres unmarked),%Inh,TAOK3,0%
same,%Inh,TBK1,0%
same,%Inh,TEC,13%
same,%Inh,TESK1,2%
same,%Inh,TGFBR1; [1],10%
same,%Inh,TGFBR2,0%
same,%Inh,TIE1,0%
same,%Inh,TIE2,5%
same,%Inh,TLK1,14%
same,%Inh,TLK2,0%
same,%Inh,TNIK,5%
same,%Inh,TNK1,0%
same,%Inh,TNK2,0%
same,%Inh,TNNI3K,15%
same,%Inh,TRKA,28%
same,%Inh,TRKB,0%
same,%Inh,TRKC,43%
same,%Inh,TRPM6,1%
same,%Inh,TSSK1B,0%
same,%Inh,TSSK3,2%
NC(=O)c1nnc2ccccc2c1N,%Inh,TAOK3,3%
same,%Inh,TBK1,40%
same,%Inh,TEC,0%
same,%Inh,TESK1,6%
same,%Inh,TGFBR1; [1],1%
same,%Inh,TGFBR2,0%
same,%Inh,TIE1,14%
same,%Inh,TIE2,98.7%
same,%Inh,TLK1,14%
same,%Inh,TLK2,0%
same,%Inh,TNIK,3%
same,%Inh,TNK1,0%
same,%Inh,TNK2,0%
same,%Inh,TNNI3K,5%
same,%Inh,TRKA,74%
same,%Inh,TRKB,20%
same,%Inh,TRKC,10%
same,%Inh,TRPM6,24%
same,%Inh,TSSK1B,5%
same,%Inh,TSSK3,11%
